Laboratory results from paper PMC4336329 (PLoS ONE, 2015).
In all, about 310,000 compounds went through this assay and about 14,000 (4.5%) showed an effect of 50% or more. The effect is printed as a negative number. Many of the other results were omitted from the sample, so strong results are more common in it than they were.

molecular target: human ether-à-go-go-related gene (hERG) potassium channel (human, UniProt Q12809); assay: primary screen, population patch clamp on CHO cells stably expressing hERG; higher = less effect of the substance
Sequence (Q12809 whole entry, looked up): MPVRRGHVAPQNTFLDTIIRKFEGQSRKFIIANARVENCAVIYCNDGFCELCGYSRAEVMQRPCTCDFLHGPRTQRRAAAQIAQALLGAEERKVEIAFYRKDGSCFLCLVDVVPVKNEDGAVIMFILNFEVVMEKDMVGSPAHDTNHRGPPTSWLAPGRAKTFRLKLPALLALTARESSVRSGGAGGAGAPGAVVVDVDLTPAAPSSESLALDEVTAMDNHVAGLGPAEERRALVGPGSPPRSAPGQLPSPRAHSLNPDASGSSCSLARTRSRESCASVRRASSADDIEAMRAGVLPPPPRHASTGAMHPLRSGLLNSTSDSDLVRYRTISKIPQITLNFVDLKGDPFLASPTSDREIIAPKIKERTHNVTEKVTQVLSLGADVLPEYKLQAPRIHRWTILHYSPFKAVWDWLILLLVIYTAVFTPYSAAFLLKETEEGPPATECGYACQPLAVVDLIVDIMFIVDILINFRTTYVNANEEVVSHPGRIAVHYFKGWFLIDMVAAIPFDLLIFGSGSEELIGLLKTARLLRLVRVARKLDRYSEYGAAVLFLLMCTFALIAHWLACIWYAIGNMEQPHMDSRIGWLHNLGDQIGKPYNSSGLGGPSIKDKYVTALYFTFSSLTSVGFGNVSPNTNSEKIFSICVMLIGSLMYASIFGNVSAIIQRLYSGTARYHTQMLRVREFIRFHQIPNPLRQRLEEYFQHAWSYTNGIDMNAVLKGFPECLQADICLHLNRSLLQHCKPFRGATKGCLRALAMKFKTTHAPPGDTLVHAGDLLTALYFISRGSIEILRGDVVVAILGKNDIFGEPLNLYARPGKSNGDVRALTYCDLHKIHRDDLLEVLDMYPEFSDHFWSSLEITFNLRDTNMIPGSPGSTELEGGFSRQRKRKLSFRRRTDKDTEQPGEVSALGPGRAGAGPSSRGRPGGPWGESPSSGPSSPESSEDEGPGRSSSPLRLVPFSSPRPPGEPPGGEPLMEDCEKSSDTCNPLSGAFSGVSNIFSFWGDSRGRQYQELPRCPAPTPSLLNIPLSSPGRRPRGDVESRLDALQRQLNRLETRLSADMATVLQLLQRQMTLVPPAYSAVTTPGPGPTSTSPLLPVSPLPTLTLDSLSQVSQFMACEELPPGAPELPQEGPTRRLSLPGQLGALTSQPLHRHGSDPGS
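Further: peak tail current of the secondary pulse compared with the same well before compound.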

| Structure (SMILES) | hERG current change (%, negative = inhibition) at 10uM |
| --- | --- |
| COc1ccc(C(=O)NC(=S)NCc2ccccc2)cc1 | -0.211% |
| COc1ccc(OCCOC(=O)c2nc3nccc(C)n3n2)cc1 | -3.15% |
| O=C1OC(c2ccccc2)=C/C1=C/N1CCOCC1 | 2.28% |
| CCn1cc(S(=O)(=O)NCc2ccccc2Br)cn1 | -1.6% |
| C/C(=N/NC(=O)CN1CCN(Cc2ccccc2Cl)CC1)c1cccnc1 | -10.4% |
| CSc1ccccc1C(=O)N1CCC(CCC(=O)NC2CC2)CC1 | 11.6% |
| O=C(Nc1ccccc1C(=O)N1CCCCC1)c1ccccc1C(F)(F)F | 27.6% |
| COc1ccc(OC)c(Nc2nc(-c3ccccc3O)nc3ccccc23)c1 | 18.7% |
| N=c1c2c(-c3ccccc3)c(-c3ccccc3)n(Cc3ccccc3)c2ncn1CCCn1ccnc1 | -71.2% |
| CC(C)(C)CN1CCN(Cc2cc3ccccc3[nH]2)CC1CCO (stereo not drawn) | -8.03% |
| COc1cccc(C(=O)Nc2ccc(NC(=O)c3ccco3)cn2)c1 | -15.1% |
| Cc1ccc2nc(N(CCCN(C)C)C(=O)c3ccc(S(=O)(=O)N4CCc5ccccc5C4)cc3)sc2c1.Cl | -25.3% |
| CCOC(=O)C(Cc1ccccc1)C(=O)Nc1cccc2ccccc12 (stereo not drawn) | -11.8% |
| O=C(CSc1ccc2nnc(-c3ccccn3)n2n1)Nc1ccc(F)cc1 | -48.2% |
| O=C1C2(CCC13COC(c1ccc(O)cc1)OC3)COC(c1ccc(O)cc1)OC2 (stereo not drawn) | -2.43% |
| Cc1ccccc1NC(=O)C1CCN(C(=O)N2CCOc3ccccc32)CC1 | -8.57% |
| COc1ccc2[nH]c3c(c2c1)CCN1C(=O)N([C@@H](C)C(=O)NCc2ccccc2OC)C(=O)[C@]31C | -17.2% |
| CCOc1ccc(C(=O)NC(=S)Nc2cccnc2)cc1[N+](=O)[O-] | -16.1% |
| CC1CCN(CCOCCSc2ccc(Cl)cc2)CC1.O=C(O)C(=O)O | -72.1% |
| Cn1c(=O)c2c(nc(CN3CCN(Cc4ccccc4)CC3)n2Cc2ccc(F)cc2)n(C)c1=O | -67.2% |
| COc1ccc(Cl)cc1C(=O)NCC(c1ccco1)N(C)C (stereo not drawn) | -4.19% |

| Structure (SMILES) | hERG current change (%, negative = inhibition) at 10uM |
| --- | --- |
| COc1ccc(NC(=O)c2ccc(NC(=O)CSc3nccc(=O)[nH]3)cc2)cc1 | 15.4% |
| CCCCCC(=O)Nc1cccc(C2=NOC3(C2)C[C@H](C(N)=O)N(C(=O)COc2ccc(Cl)cc2)C3)c1 (stereo partly drawn) | -22% |
| COc1ccc(OC)c(CNc2ccc3c(c2)CCC3)c1 | 20.4% |
| COc1ccc(-n2nc(C(=O)NCC(=O)NCc3ccco3)c3ccccc3c2=O)c(OC)c1 | 11.3% |
| COCCNC(=O)[C@H](CSCc1ccccc1)N1Cc2ccccc2C1=O | -42.6% |
| CN1CCN(C(=O)/C=C/c2ccc(Cl)cc2)CC1 | -44.8% |
| O=c1[nH]c(C2CC2)nc2sc3c(c12)CCCC3 | 15.8% |
| CCCCn1c(SCC(=O)Nc2cccc(C)n2)nnc1-c1ccco1 | -76% |
| N#Cc1ccsc1NC(=O)CN1CCCCC1 | -5.6% |
| Cc1ccc(C(=O)C(C)OC(=O)Cc2c[nH]c3ccccc23)cc1 (stereo not drawn) | 1.64% |
| CCn1c(=O)c(C(=O)CN2c3ccccc3CC2C)c(N)n(Cc2ccccc2)c1=O (stereo not drawn) | 3.42% |
| Cc1ccccc1C(=O)N1CCN(c2ccc(NC(=O)c3ccco3)cc2Cl)CC1 | -43.2% |
| CCn1c2nc(SCCN3CCOCC3)nnc2c2cc(C)cc(C)c21 | -95.3% |
| CCN(CC)c1ccc(CNc2nc3ccccc3n2C)cc1 | -49.7% |
| O=C(CCC(F)(F)F)N1CCC(CO)(CCc2ccccc2)CC1 | -12% |
| O=C(c1cc(COc2ccc(F)cc2Cl)on1)N1CCCC(OCc2cccnc2)C1 (stereo not drawn) | -53.5% |
| CC1CCN(CCCNC(=O)c2cc3sccc3n2C)CC1 | -57.3% |
| C/C(=C1/SC(N2CCOCC2)=NC1=O)c1ccc(Br)cc1 | 14.8% |
| COc1ccc(-c2[nH]ncc2CNC(C)Cc2ccsc2)c(F)c1 (stereo not drawn) | -36.1% |
| COc1ccc(C(=O)N2CCC(C(=O)N3CCN(c4ccccc4)CC3)CC2)cc1 | -48.7% |
| CC(=O)n1cc([C@@H]2C=C(C(=O)NCc3ccccc3)O[C@H](OCc3ccc(CO)cc3)C2)c2ccccc21 | -26.6% |

| Structure (SMILES) | hERG current change (%, negative = inhibition) at 10uM |
| --- | --- |
| COc1ccc(S(=O)(=O)Nc2cc3c4c(c2)CC(=O)N4CCC3)cc1C | -4.48% |
| CCOC(=O)CC1C(=O)NCCN1C(=O)c1c(F)cccc1F (stereo not drawn) | 16.1% |
| O=C(NCc1cccc(Br)c1)C1CC2Cn3c(nc4ccccc43)C2N1Cc1ccccc1 (stereo not drawn) | -74.2% |
| CCOC(=O)c1ccc(NC(=S)NCCc2ccccc2)cc1 | 4.14% |
| CCN1CCN(Cc2cccc(Oc3ccccc3)c2)CC1 | -35.9% |
| COc1cc(NS(C)(=O)=O)ccc1Nc1c2ccccc2nc2ccccc12.Cl | -67.7% |
| Cc1ccc(CN2CCN(Cc3cn(C)nc3-c3ccccc3)CC2CCO)o1 (stereo not drawn) | 1.84% |
| CCN1CCN(C(=O)/C=C/c2ccc(C(C)C)cc2)CC1 | -35.2% |
| Cc1c(N=C/C=C/c2ccccc2)c(=O)n(-c2ccccc2)n1C | 11.1% |
| CC(C)CC(=O)Nc1ccnn1C1CCN(C(=O)c2ccc(Cl)cc2F)CC1 | -30.4% |
| C=CCSc1nc(N)c(C#N)c(-c2ccc(C)cc2)c1C#N | 4.13% |
| O=C(Cc1cn2ccsc2n1)Nc1nc2c(s1)CCCC2 | -0.221% |
| O=C(CNC(=O)c1ccccc1)OCC(=O)c1ccc(Cl)s1 | 0.566% |
| CCOc1ccccc1N1CCN(C(=O)c2ccncc2)CC1 | -8.78% |
| CCC(/C=C1\Sc2ccc(OC)cc2N1CCO)=C\c1sc2ccc(OC)cc2[n+]1CCO.[Cl-] | -72.9% |
| Cc1ccc(CCNC(=O)CN2C(=O)COc3ccc(S(=O)(=O)N4CCC(C)CC4)cc32)cc1 | 8.66% |
| CCN(Cc1ccccc1)C(=O)C1CCN(C(=O)Nc2ccccc2)CC1 | 14.8% |
| O=C(c1ccc([N+](=O)[O-])s1)N1CCc2ccccc2C1 | 13% |
| COc1ccc(OC)c(Nc2cc(C)nc3ccc(C)cc23)c1 | -68.6% |
| C/C(CC(=O)N(C(C)C)C(C)C)=N\NC(=O)COc1ccc(Br)cc1Br | -51.3% |
| Cn1c(=O)c2c(nc(SCc3ccc(F)cc3)n2C)n(C)c1=O | 1.9% |

| Structure (SMILES) | hERG current change (%, negative = inhibition) at 10uM |
| --- | --- |
| CCCCOc1ccc(CSc2nnc(C)n2N)cc1[N+](=O)[O-] | -31.5% |
| Cc1nc2cc(-c3ccccc3)nn2c(C)c1CCC(=O)NC(C)c1ccc2c(c1)OCCO2 (stereo not drawn) | -50.8% |
| C/C=C/Cn1c(N2CCCCCC2)nc2c1c(=O)[nH]c(=O)n2C | -5.14% |
| Cc1ccc(C)c(COc2coc(CN3CCN(C(=O)c4ccco4)CC3)cc2=O)c1 | -100% |
| CCOCCCNc1ncnc2c1nc1n2CCCC1 | 17.2% |
| CC1CCCCN1C(=O)c1cccc(NC2=C(Cl)C(=O)N(Cc3ccccc3)C2=O)c1 (stereo not drawn) | -15.8% |
| CC(=O)NC(=O)COC(=O)c1ccc2ncsc2c1 | 18.5% |
| O=C(CN1C(=O)COc2ccc(S(=O)(=O)N3CCOCC3)cc21)NCc1ccccn1 | -1.38% |
| O=C(NC1CC1)C1CCN(C2CCN(C(=O)c3c(F)cccc3Cl)CC2)CC1 | 13.3% |
| CN(C)Cc1ccccc1Sc1ccccc1Br | -36.5% |
| CSc1ccc(/C=C2\C(=N)N3N=C(CC(=O)N4CCOCC4)SC3=NC2=O)cc1 | 14.2% |
| Cc1ccc(OC(=O)CCc2c(C)nc3ncnn3c2C)cc1 | -8.47% |
| C=CCn1cnc2c(sc3nc(C)cc(C)c32)c1=O | -6.75% |
| c1coc(Cn2c(SCc3nc4ccccc4[nH]3)nnc2-c2cnccn2)c1 | -56.3% |
| C=CCNC(=S)N1CCN(c2ccccc2Cl)CC1 | -6.87% |
| Cc1ccc2nc(N(CCCN(C)C)C(=O)CCc3ccccc3)sc2c1.Cl | -66% |
| N#Cc1ccc(C(=O)N2CCN(S(=O)(=O)c3ccc(Cl)s3)CC2)cc1 | -49.9% |
| CN(C)c1ccc(-c2nnn(CC(=O)Nc3ccccc3N3CCOCC3)n2)cc1 | -15.1% |
| COc1ccc(C)cc1NC(=O)CN1CCN(c2ccccc2F)CC1 | -10.3% |
| Cc1ccc(N2CCN(CCc3ccccc3)CC2)cc1 | -36.2% |
| COc1ccc(C(=S)N2CCCC2)cc1OC | 2.36% |
